Experimental findings from PubChem BioAssay (EPA / NIEHS) are described below.

SMILES strings stand for the structures. The source made the active and inactive calls. How the source made its calls: active means hit-call score of the fitted dose curve at least 0.9, where 1 is the maximum; inactive means score below 0.9.

What is called AC50 is the concentration giving half of the maximal activity seen.

Read-out in the first experiment: BCL2L11 (gene 10018)
The experiment can be described thus: LTEA_HepaRG_BCL2L11: Life Technologies and Expression Analysis (LTEA) Assay for Bcl-2 (BCL2L11) gene using HepaRG (AID 2283473). Conditions: mRNA level, 48 h; actives raise or lower the signal. The method in brief:
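Read-out is BCL2L11 transcript level by qRT-PCR, normalized to three housekeeping genes and fitted bidirectionally against 0.5% DMSO vehicle. HepaRG cells received chemicals for 48 h in serum-free induction medium, 100 uM down in half-log dilutions.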
In the case of `C[C@H]1[C@H](c2ccc(Cl)cc2)SC(=O)N1C(=O)NC1CCCCC1`, the half-maximal activity concentration (AC50) was 67.2 µM (active).

Take `O=C1c2ccccc2C(=O)N1SC(Cl)(Cl)Cl`: the compound was called inactive.

For `O=C(NC(=O)c1c(F)cccc1F)Nc1ccc(OC(F)(F)C(F)OC(F)(F)F)c(Cl)c1` (centres undefined), the call was inactive.

Read-out in a further experiment: Apolipoprotein A-V (APOA5) gene, APOA5 (gene 116519)
In words: LTEA_HepaRG_APOA5: Life Technologies and Expression Analysis (LTEA) Assay for Apolipoprotein A-V (APOA5) gene using HepaRG (AID 2283474). Conditions: mRNA level, 48 h; actives raise or lower the signal. The method in brief: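 Readout is APOA5 transcript level by qRT-PCR on Fluidigm dynamic arrays, normalized to three housekeeping genes. HepaRG cultures received chemicals for 48 h at up to 100 uM (half-log steps, 0.5% DMSO), with gain or loss scored relative to DMSO.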
Consider `CCN(CC)C(=O)SCc1ccc(Cl)cc1`, for which the call was inactive.

On to `CC1(C)C(C=C(Cl)Cl)C1C(=O)OC(C#N)c1ccc(F)c(Oc2ccccc2)c1` (centres undefined), for which the call was inactive.

For the compound `O=C(O)COc1ccc(Cl)cc1Cl`, the compound was classed as inactive.

For `CCC(C)(C)C(=O)OC1=C(c2ccc(Cl)cc2Cl)C(=O)OC12CCCCC2`, the concentration at half-maximal activity (AC50) was 50 µM (active).

With `CCCN(CCC)c1c([N+](=O)[O-])cc(C(F)(F)F)cc1[N+](=O)[O-]`, the outcome was inactive.

`CNC(=O)/C=C(\C)OP(=O)(OC)OC`: the outcome was inactive.

With `O=C(O)C(F)(F)C(F)(F)C(F)(F)C(F)(F)C(F)(F)C(F)(F)C(F)(F)F`, the compound was classed as inactive.

On to `CCCN(CCOc1c(Cl)cc(Cl)cc1Cl)C(=O)n1ccnc1`, for which the half-maximal activity concentration (AC50) was 39 µM (active).

As to `CCc1ccc(C(=O)NN(C(=O)c2cc(C)cc(C)c2)C(C)(C)C)cc1`, the result was inactive.

Turning to `N#CN`, the result was inactive.

For the compound `CCOCN(C(=O)CCl)c1c(C)cccc1CC`, the AC50 is 79.4 µM (active).

For the compound `O=S1OCC2C(CO1)C1(Cl)C(Cl)=C(Cl)C2(Cl)C1(Cl)Cl` (centres undefined), the concentration at half-maximal activity (AC50) was 63.8 µM (active).

Turning to `CCC(C)(NC(=O)c1cc(Cl)c(C)c(Cl)c1)C(=O)CCl` (centres undefined), the compound was called inactive.

Take `O=C(Nc1ccccc1)Nc1cnns1`: the outcome was inactive.

Take `CCC(C)Nc1c([N+](=O)[O-])cc(C(C)(C)C)cc1[N+](=O)[O-]` (centres undefined): the outcome was inactive.

For `Cc1[nH]c(=O)n(C(C)(C)C)c(=O)c1Cl`, the result was inactive.
